In publication PMC4336329 (PLoS ONE, 2015):
About 2,200 (0.71%) of roughly 310,000 compounds showed an effect of 50% or more. The effect is printed as a negative number. Shown is part of a subset that was picked to be rich in strong results.

What follows are compounds tested against human ether-à-go-go-related gene (hERG) potassium channel (human, UniProt Q12809) (assay: primary screen, population patch clamp on CHO cells stably expressing hERG; higher = less effect of the substance).
Chain of human ether-à-go-go-related gene (hERG) potassium channel (Q12809 whole entry, looked up): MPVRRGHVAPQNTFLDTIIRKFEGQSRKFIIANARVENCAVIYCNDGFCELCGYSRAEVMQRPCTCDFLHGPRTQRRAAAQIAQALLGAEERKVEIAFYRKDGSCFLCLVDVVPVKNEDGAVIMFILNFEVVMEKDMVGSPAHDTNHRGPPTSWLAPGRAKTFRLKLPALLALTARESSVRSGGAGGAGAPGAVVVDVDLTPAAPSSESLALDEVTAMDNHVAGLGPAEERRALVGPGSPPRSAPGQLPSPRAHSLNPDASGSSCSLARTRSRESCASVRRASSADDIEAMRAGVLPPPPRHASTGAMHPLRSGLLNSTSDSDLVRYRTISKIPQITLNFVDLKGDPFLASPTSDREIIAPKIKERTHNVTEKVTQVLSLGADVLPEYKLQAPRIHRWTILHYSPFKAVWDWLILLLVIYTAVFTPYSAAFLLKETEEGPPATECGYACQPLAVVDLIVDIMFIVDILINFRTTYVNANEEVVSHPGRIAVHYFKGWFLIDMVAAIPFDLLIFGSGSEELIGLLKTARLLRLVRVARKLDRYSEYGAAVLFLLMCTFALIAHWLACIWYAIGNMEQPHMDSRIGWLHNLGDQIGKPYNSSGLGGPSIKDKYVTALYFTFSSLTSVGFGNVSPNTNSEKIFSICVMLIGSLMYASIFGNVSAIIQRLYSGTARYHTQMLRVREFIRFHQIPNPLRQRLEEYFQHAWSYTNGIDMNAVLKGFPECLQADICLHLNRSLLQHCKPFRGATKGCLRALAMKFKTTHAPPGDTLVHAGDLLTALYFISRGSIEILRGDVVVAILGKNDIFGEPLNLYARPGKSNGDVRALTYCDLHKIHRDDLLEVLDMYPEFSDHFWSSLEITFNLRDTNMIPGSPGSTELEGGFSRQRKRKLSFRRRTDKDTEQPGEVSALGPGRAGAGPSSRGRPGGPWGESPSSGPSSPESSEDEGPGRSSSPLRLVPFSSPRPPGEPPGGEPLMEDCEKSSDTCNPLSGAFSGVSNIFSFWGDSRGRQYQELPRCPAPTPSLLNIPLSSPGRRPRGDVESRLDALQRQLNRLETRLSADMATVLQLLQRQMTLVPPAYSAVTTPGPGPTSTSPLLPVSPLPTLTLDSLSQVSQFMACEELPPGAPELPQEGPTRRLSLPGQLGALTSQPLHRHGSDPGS

Structure (SMILES)	hERG current change (%, negative = inhibition) at 1uM
Cc1csc(NC(=O)CSc2nnc(-c3ccccn3)n2-c2ccc(C)c(C)c2)n1	-57.4%
C=CCn1c(SCC(=O)N2CCN(c3ccc(F)cc3)CC2)nnc1-c1cccs1	-52.4%
CC1CCc2c(sc3nc(CN4CCN(S(=O)(=O)c5ccccc5[N+](=O)[O-])CC4)[nH]c(=O)c23)C1 (stereo not drawn)	-0.366%
O=[N+]([O-])c1ccc(N2CCN(S(=O)(=O)c3ccccc3)CC2)c2cccnc12	-75.6%
CC1CCN(CC(O)COc2ccc(F)cc2)CC1 (stereo not drawn)	-13.3%
CN(CC(=O)Nc1cccc(F)c1)C(=O)c1ccccc1Sc1ccccc1C#N	-8.06%
CCOc1ccc(CCNC(=O)/C=C/c2ccco2)cc1OCC	-170%
CCOCCn1c(SC(C)C(C)=O)nc2c1c(=O)[nH]c(=O)n2C (stereo not drawn)	-0.132%
Fc1ccc(N/N=C/c2ccc(N3CCOCC3)cc2)c(F)c1	9.29%
O=C(O)CCn1cc(/C=C/C(=O)c2ccc(Cl)cc2)c(-c2cccc(Br)c2)n1	14.7%
CCCN1CCC(=O)N([C@H](CSc2ccc(OC)cc2)Cc2ccccc2)CC1	-36.3%
CCCN1C2=NCCN2c2ccccc21.Cl	0.0662%
CC1CCCCC1NC(=O)CCn1c(=O)sc2ccccc21 (stereo not drawn)	18%
CCc1ccc(-c2nc(CN3CCC(C(=O)NCCN(CC)c4ccccc4)CC3)c(C)o2)cc1	-15.6%
COc1cccc(CC2(CO)CCCN(Cc3cn[nH]c3-c3ccccc3)C2)c1 (stereo not drawn)	-6.05%
COc1ccc(-c2[nH]ncc2CN2CCC(OCc3ccccn3)CC2)c(F)c1	2.13%
C/C(=N\NC(=O)c1ccccc1)c1ccc(-n2ccnc2)cc1	8.54%
COc1ccc(CNC(=O)C2(CC3CC(c4ccccc4)=NO3)CCN(C(=O)C3(C)CC3)CC2)cc1 (stereo not drawn)	-37.1%
CCCCCn1c(=NC(C)=O)c(C#N)cc2c(=O)n3ccccc3nc21	0.0455%
O=C(CSc1nc(C2CC2)n(-c2ccccc2)n1)NCc1ccco1	-3.27%
CSc1sc(C(=O)Nc2ccc(F)cc2F)c2c1C=CCC2	11.8%
COc1cccc(NC(=O)C2c3cc(OC)c(OC)cc3C(=O)N(C)C2c2cccnc2)c1 (stereo not drawn)	1.83%

Structure (SMILES)	hERG current change (%, negative = inhibition) at 1uM
Cc1ccc(C23CC4CC(CC(C(=O)OCC(=O)NC5CCS(=O)(=O)C5)(C4)C2)C3)cc1 (stereo not drawn)	1.74%
CCOc1cc(/C=N/NC(=O)c2cccnc2)ccc1OCC(N)=O	10.8%
CCN(CC)CCCN(C(=O)c1cccs1)c1nc(-c2ccc(OC)cc2)cs1	-71.8%
O=C(CCCC(=O)N1CCN(c2ccc([N+](=O)[O-])cc2)CC1)c1ccccc1	-66%
CCCCN(C)CCN1C(=O)C2C(C(=O)Nc3ccc(C)cc3)C3C=CC2(O3)C1C(=O)NC1CCCCC1 (stereo not drawn)	15.1%
O=[N+]([O-])c1ccc(N2CCN(C(=S)Nc3ccc(F)cc3)CC2)cc1	-23.8%
O=C1C=C(c2ccc(-c3ccccc3)cc2)C[C@@H](c2ccc(Cl)cc2)C1	15.9%
CCOCCCN(C)C1CCN(C(=O)c2oc3ccccc3c2NC(=O)Cc2cccc([N+](=O)[O-])c2)CC1	-83.8%
COc1ccc(N2CCN(C(=O)C3CCCN(S(=O)(=O)c4cccc5cccnc45)C3)CC2)cc1 (stereo not drawn)	5.91%
C=C(C)C1CC=C(C)/C(=N/NC(=O)CCC(=O)Nc2ccccc2Cl)C1 (stereo not drawn)	6.51%
CN1CCN(c2ccccc2NC(=O)c2ccc([N+](=O)[O-])o2)CC1	-62.4%
COc1ccc(N2C(=O)C(Cl)=C(Nc3ccccc3OC)C2=O)cc1	2.56%
O=C(C1CCN(C2CC(=O)N(c3ccc(Cl)cc3)C2=O)CC1)N1CCOCC1 (stereo not drawn)	2.01%
COc1ccc(CNC(=O)COC(=O)CN2C(=O)C(C)Oc3ccc(C)cc32)cc1 (stereo not drawn)	9.75%
CC(CCc1ccccc1)NCC(O)COc1ccccc1 (stereo not drawn)	-6.95%
CCOc1ccccc1NC(=O)CSc1nc2cccnc2n1C	5.84%
OCCNc1c2ccccc2nc2ccccc12	-3.35%
CCOC(=O)C1(CCOc2ccccc2)CCN(Cc2cnc(SC)nc2)CC1	-28.4%
CCOc1ccccc1N1CCN(C(=O)c2cccc(S(=O)(=O)N3CCOCC3)c2)CC1	10.8%
CCC(=O)N1CCN(c2ccc(OC)cc2[N+](=O)[O-])CC1	-0.687%
COc1ccccc1CNC(=O)C1CCN(S(=O)(=O)c2ccc3c(c2)OCCCO3)CC1	-1.02%
COc1cc(/C=N/Nc2nn3cnnc3c3ccccc23)ccc1O	20.3%

Structure (SMILES)	hERG current change (%, negative = inhibition) at 1uM
COC(=O)c1ccc(CN2CCC(CO)(Cc3ccc(OC)cc3)CC2)cc1	-35.1%
COC/C=C/C1=CC2=CC(=O)C(C)(OC(=O)c3cnc4ccccc4n3)C(=O)C2=CN1C1CCCCC1 (stereo not drawn)	9.88%
CSc1n[nH]c(NC2=CC(=O)CCC2)n1	15%
CCOC(=O)N1CCN(c2c(NCCCN(C)c3ccccc3)c(=O)c2=O)CC1	9.53%
Cc1ccc(Cn2nnc3c(=O)[nH]c(C4CCCN(C(=O)Nc5ccc(F)cc5F)C4)nc32)cc1 (stereo not drawn)	13.8%
O=C(NCCO)/C(=C\c1cccc([N+](=O)[O-])c1)NC(=O)c1ccco1	8.45%
Cc1nn2c(NCCOCCO)c3c(nc2c1-c1ccccc1)CCCC3	-75.3%
O=C(CCC(=O)Nc1ccccc1)NNC(=O)CCc1ccccc1	13.6%
COc1ccc(Nc2c3c(nc4ccccc24)CCCC3)cc1OC	-78%
CCOC(=O)C1CCN(c2cc(C)nc3ccc(OC)cc23)CC1	-56.1%
CCOC(=O)C1(CCc2ccccc2)CCN(Cc2ccc(OC)cc2)CC1	-86.9%
CC1CCCN(C(=O)CSc2cnc3ccccc3n2)C1 (stereo not drawn)	-9.88%
COc1ccc(N2CCN(C(=O)c3ccc(F)cc3)CC2)c([N+](=O)[O-])c1	-38.3%
COc1ccc(/C=C(\NC(=O)c2ccc(Cl)cc2)C(=O)NCCCn2ccnc2)cc1OC	9.45%
COc1ccc(NC(=O)CN2CCN(c3ccccc3Cl)CC2)cc1	1.08%
COc1nnc(-c2ccc(C)c(S(=O)(=O)N(C)C)c2)c2ccccc12	-53.6%
CCOS(=O)(=O)[O-].CC[n+]1c(/C=C/Nc2ccccc2)oc2ccc(OC)cc21	-68.8%
CN1CCN(NC(=O)CN(C)S(=O)(=O)c2cc(Cl)ccc2Cl)CC1	6.96%
COc1ccc(/C=C/c2cc(-c3ccc(C)cc3)o[n+]2C)cc1.F[B-](F)(F)F	-76.5%
CCCCCn1c(=NC(=O)c2ccco2)c(C(=O)OCC)cc2c(=O)n3ccccc3nc21	-30.9%
COc1cccc(CNC(=O)c2cc(C3CC3)nc3c2cnn3C(C)C)c1	-0.644%
COc1ccc(C=O)cc1Cn1c(=O)n(CCC(=O)NCc2ccco2)c(=O)c2sccc21	5.91%

Structure (SMILES)	hERG current change (%, negative = inhibition) at 1uM
Cn1c(SCCCC(=O)c2ccc(F)cc2)nnc1-c1ccncc1	-38.5%
C/C(Cl)=C/Cn1c(SC(C)C)nc2c1c(=O)[nH]c(=O)n2C	6.96%
Cc1[nH]c2ccccc2c1/C=C/c1nc2ccccc2c(=O)n1-c1ccc([N+](=O)[O-])cc1	-1.09%
O=C(Nc1ccccc1N1CCOCC1)c1ccc([N+](=O)[O-])o1	-1%
CCOC(=O)CSc1nnc(Cn2c(=O)sc3ccccc32)n1C	-3.18%
CCOC(=O)N1CCC(N2C(=O)c3ccccc3C2Nc2ccccc2C)CC1 (stereo not drawn)	-8.54%
O=C(c1ccc(Cl)cc1)C1CCCN(Cc2ccc3ncccc3c2)C1 (stereo not drawn)	-2.91%
CCCCCCNC(=O)c1cc(-c2ccco2)nc2ccccc12	7.12%
Cc1cc(=O)oc2cc(OCCCN3C(=O)c4ccccc4C3=O)ccc12	-0.574%
Cc1nc2ncnn2c(C)c1CCC(=O)N1CCc2ccccc21	-66.3%
CC1CCCCC1NC(=O)Cn1cccc1C(=O)c1ccccc1 (stereo not drawn)	14%
Cc1cc(=O)n2nc(N3CCCC(C(=O)NCCC4=CCCCC4)C3)sc2n1 (stereo not drawn)	-4.44%
O=C(c1ccc(-c2cccc(C(F)(F)F)c2)o1)N1CCCCCCC1	5.25%
CCN(CC(=O)NCc1cccs1)C(=O)c1ccc(-c2cccc(C(F)(F)F)c2)o1	-57.4%
CC1(C)Oc2ccc3ccc(=O)oc3c2C(N2CCCCC2)C1O (stereo not drawn)	0.376%
CCOC(=S)SCC(=O)Nc1nc(-c2ccccc2)cs1	29.9%
CCOc1ccc2[nH]c(O)c(NC(C)=O)c2c1	5.98%
O=C(Nc1cccc(NC(=O)c2ccccc2Cl)c1)c1ccc(F)cc1	7.98%
CCCOc1ccc(OCCCCNC(C)CC)cc1.O=C(O)C(=O)O (stereo not drawn)	1.92%
CC1Cn2c(nnc2C23CC4CC(CC(C4)C2)C3)S1 (stereo not drawn)	7.65%
CCOC(=O)C1(Cc2ccccc2)CCN(CC2CC=CCC2)CC1 (stereo not drawn)	-5.83%
